Assay outcomes: PubChem BioAssay, several laboratories
AHR act: human AHR activation | 320,000 compounds, 2.5% hits | AHR-responsive luciferase reporter cells, luminescence | activation, % at 5 µM; in the data active means activation above about 47%;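 further: 0% = vehicle wells and 100% = reference agonist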
HSP90 inh: HSP90 refolding inhibition in rabbit reticulocyte lysate. inhibition, % at 5.6 µM. 290,000 compounds, 0.91% hits. luciferase refolding luminescence, 3 h. AID 1789;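 active means inhibition above the screen-wide mean plus 3 SD, computed separately per campaign, cut at about 16% in these data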;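 further: 0% = DMSO wells and 100% = 60 µM geldanamycin wells; inhibitors lower the luminescence because luciferase stays unfolded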
FXN GAA850 act: activators of GAA850 frataxin (FXN) promoter. AID 540364. 360,000 compounds, 0.56% hits. activation, % at 6 µM. HEK293 lucGAA850 FXN promoter luciferase reporter, 24 h; percent of 10 µM SAHA response;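 active means activation above the average of all compounds screened plus 3 SD, cutoff fixed separately per campaign, cut at about 7.5% in these data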;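 further: 0% = DMSO wells and 100% = 10 µM SAHA wells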
NR0B1 inh: inhibits human nuclear receptor DAX1 | P51843 | HEK293 Gal4-DAX1 luciferase reporter, luminescence | inhibition, % at 6.75 µM | 340,000 compounds, 0.99% hits | AID 504766;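 active means inhibition above the mean over all tested compounds plus 3 SD, cut at about 4.2% in these data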;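 further: 0% = DAX1-transfected cells with DMSO and 100% = empty-vector control cells with DMSO; inhibition shows as a rise in luminescence from relieved DAX1 repression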
HSF1 inh: HSF1 inhibition; activity change, negative = inhibition, % at 7.5 µM (by protocol); 300,000 compounds, 0.77% hits; NIH3T3-HGL HSE-luciferase, MG132-induced, luminescence 8 h; hits give low values;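 active means more than half of replicate wells show activity change below -50%, luminescence cut by over half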;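 further: luciferase reports HSF-1 transcriptional activity via heat shock element; 0% = median of DMSO wells and -100% = zero luminescence signal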
HSF-1 act: increases HSF-1 driven luciferase reporter signal; AID 504408; activation, % at 9 µM; NIH3T3-HGL HSF-1 luciferase reporter, MG132, 8 h; 100% = twice DMSO control signal; 300,000 compounds, 1.7% hits;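 active means mean replicate activation of at least 50% with a set share of replicates each reaching 50%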;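 further: 0% = median of the neutral control wells and 100% = twice that signal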
HSP90 inh confirm: confirmation of HSP90 inhibitors | shares compounds with HSP90 inh | rabbit reticulocyte lysate, luciferase refolding luminescence, 3 h | inhibition, % at 5.9 µM | 2,300 compounds, 64% hits | AID 1846; in the data active means inhibition above about 18%;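 further: 0% = vehicle wells and 100% = reference inhibitor wells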
FLuc counter: counter-screen for HSP90 inhibitors: inhibitors of firefly luciferase | shares compounds with HSP90 inh | inhibition, % at 5.9 µM | 2,300 compounds, 48% hits | purified native firefly luciferase, luminescence;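 active means inhibition above the mean inhibition of all tested sample wells plus 3 SD, cut at about 10% in these data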;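 further: 0% = DMSO with luciferase and 100% = wells lacking luciferase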
Target sequence (P08659 whole entry, looked up): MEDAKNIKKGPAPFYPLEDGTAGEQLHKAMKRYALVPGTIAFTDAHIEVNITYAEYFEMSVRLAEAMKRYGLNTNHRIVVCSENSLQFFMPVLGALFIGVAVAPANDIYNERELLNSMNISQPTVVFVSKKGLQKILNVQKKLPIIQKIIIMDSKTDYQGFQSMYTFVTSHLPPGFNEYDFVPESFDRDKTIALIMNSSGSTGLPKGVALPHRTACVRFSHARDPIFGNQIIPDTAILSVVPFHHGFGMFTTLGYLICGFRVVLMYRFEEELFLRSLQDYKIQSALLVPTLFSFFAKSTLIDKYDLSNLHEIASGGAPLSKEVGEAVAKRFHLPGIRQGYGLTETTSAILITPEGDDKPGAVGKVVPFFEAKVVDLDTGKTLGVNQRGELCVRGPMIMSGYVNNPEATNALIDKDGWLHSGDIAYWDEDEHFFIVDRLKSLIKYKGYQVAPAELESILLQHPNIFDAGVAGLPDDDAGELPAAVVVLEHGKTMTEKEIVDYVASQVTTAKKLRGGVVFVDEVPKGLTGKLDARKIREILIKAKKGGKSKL
The depositor's hits bear a star; . = no result shown. Hits are enriched below; roughly 5.9% of the tested compounds scored in any of these assays.

SMILES	AHR act	HSP90 inh	FXN GAA850 act	NR0B1 inh	HSF1 inh	HSF-1 act	HSP90 inh confirm	FLuc counter
NC(=O)c1ccc2nc(NC(=O)c3ccc(N)cc3)sc2c1	.	4	2	.	11	0	.	.
CC1=C(CC(=O)c2ccccc2)C(=O)c2ccccc2C1=O	48*	17*	-2	-1	-8	-28	10	-11
Cc1cc(C(=O)Cn2nc(C(=O)O)c3ccccc3c2=O)c(C)n1-c1ccccc1	7	25*	2	-1	-38	-51	62*	31*
N#CCCSc1ncnc2c1oc1ccccc12	-8	26*	3	0	-11	-2	-11	-20
COc1ccc(/C=N/N=C2/NC(=O)CC(C(=O)O)S2)cc1 (stereo not given)	-1	23*	-1	0	4	-4	36*	-15
COc1ccc2occ(C(=O)c3ccc(N)cc3)c2c1	.	-3	-2	1	14	11	.	.
CNc1nc(-c2ccc3c(c2)CCN3C(=O)c2ccc(F)cc2)cs1	.	19*	0	0	.	.	14	-23
COc1ccc(S(=O)(=O)NC(C)C(=O)NCc2cccnc2)cc1Cl (stereo not given)	-1	0	0	1	-2	-18	.	.
COc1ccccc1OCCC(=O)OCCN1C(=O)c2ccccc2C1=O	3	1	0	-1	0	-1	.	.
Oc1c(C=Nc2ccc(Cl)cn2)sc2ccccc12	8	24*	6	1	-10	-1	42*	18*
CCCC(C(=O)NCCC(C)C)N(Cc1ccc(F)cc1)C(=O)c1snc(C(N)=O)c1N (stereo not given)	0	0	0	0	13	33	.	.
CCN(CC)c1ccc2cc(/C(N)=N/NC(=O)c3cccs3)c(=O)oc2c1	7	22*	.	.	-10	-15	4	-1
O=C1Cc2cc(S(=O)(=O)NCc3ccccc3Cl)cc3c2N1CCC3	5	1	0	0	0	15	.	.
CC1(C)C2CCC(C2)C1(C)NC(=O)CN1CCOCC1 (stereo not given)	-1	28*	1	2	.	.	1	-4
O=C(NCc1ccccc1)C1Cc2c(-c3ccc(Cl)cc3)ccnc2O1 (stereo not given)	.	.	-1	.	.	.	.	.
O=C(CN1C(=O)c2ccccc2S1(=O)=O)c1ccc2c(c1)OCCCO2	-13	80*	-13	-10	-88*	-90	82*	-19
CC(C)[C@H](NC(=O)OCc1ccccc1)C(=O)OCC(=O)N1CCCCC1	.	.	2	0	.	.	.	.
O=C(c1ccc(-c2nc3ccccc3s2)s1)N1CCOCC1	-10	64*	.	.	-47	-56	85*	79*
O=C(Nc1cccc(Cl)c1Cl)C1CCN(C(=O)c2cccs2)CC1	1	0	0	3	-5	0	.	.
Cn1c(=O)[nH]c(=O)c2c1nc(N1CCCCC1)n2C/C=N/Nc1ccc(C(=O)O)cc1	-5	41*	-4	-2	2	25	29*	36*
Cc1ccc(NS(=O)(=O)c2ccc(-n3cccn3)cc2)nc1	1	0	0	0	0	12	.	.
Cc1ccccc1-c1cc2c(nn1)-c1ccccc1C2=O	-20	74*	4	0	26	27	7	0
N#CCCN(Cc1cccnc1)C(=S)NCc1ccco1	1	61*	2	3	.	.	4	1
CN1CC(=O)N2Cc3[nH]c4ccccc4c3C[C@H]2C1=O	20	5	0	0	-13	-2	.	.
Cc1ccc(S(=O)(=O)N2CCOCC2)cc1NC(=O)COC(=O)c1ccc(Cl)s1	2	.	0	1	.	.	.	.
SMILES	AHR act	HSP90 inh	FXN GAA850 act	NR0B1 inh	HSF1 inh	HSF-1 act	HSP90 inh confirm	FLuc counter
CCN(CC)CCN1C(=O)C(=O)/C(=C(/O)c2cnn(-c3ccccc3)c2C)C1c1ccc(C)o1 (stereo not given)	-7	7	1	0	3	35	.	.
Cc1ccc(C(=O)CSc2cnc3ccccc3n2)cc1C	36	37*	-6	-1	-48	-56	47*	29*
CCOC(=O)Cc1csc(NC(=O)c2cccs2)n1	0	-1	2	0	20	28	.	.
COc1ccc(CCNC(=O)c2ccc3nc[nH]c3c2)cc1	-1	-4	0	0	-2	4	.	.
CC(=O)c1ccccc1OCCCN1CCCCC1	2	28*	1	1	-15	-16	14	-1
Cc1ccc(C)c(NC(=O)C2CC3CCC2C3)c1 (stereo not given)	1	-4	1	1	1	6	.	.
CCc1nn2cc(-c3ccccc3)nc2s1	-5	65*	-4	-4	-18	-13	81*	73*
CC1Cc2cc(/C(O)=C3/C(=O)C(=O)N(CC4CCCO4)C3c3ccco3)ccc2O1 (stereo not given)	3	22*	-1	1	-56*	-67	8	12*
O=C(NCCc1ccccc1)c1ccc2nccnc2c1	-5	40*	-3	-1	-31	-24	52*	41*
Cc1nn(-c2ccc(F)cc2)c2nc(N)c(C#N)c(-c3ccc(O)c(O)c3)c12	.	4	6	-1	-6	-15	.	.
CC(C)(C)NNC(=S)Nc1cccc(C(F)(F)F)c1	-1	6	1	2	-2	-3	.	.
O=C1NC(c2ccncc2)Nc2ccccc21 (stereo not given)	12	-3	1	-1	1	-19	.	.
O=C(NCCc1nnc2ccc(NCc3ccc(Cl)cc3)nn12)c1ccccc1	2	20*	0	2	-2	-18	1	-2
O=C(O)c1ccc(NS(=O)(=O)c2ccc3c(c2)C(=O)c2ccccc2C3=O)cc1	5	28*	2	.	-2	-8	2	-7
Clc1ccc(-n2ncc3c(NCCN4CCOCC4)ncnc32)cc1	-13	44*	-10	2	-54*	-58	50*	42*
O=C(N=C1SC2CS(=O)(=O)CC2N1Cc1ccccc1Cl)C1CCCO1 (stereo not given)	0	-3	-1	1	2	19	.	.
COc1ccc(C#Cc2c(-c3ccc(OC)cc3)oc3ccc(-c4ccc(OC)cc4)cc23)cc1	1	.	-2	0	-4	-7	.	.
CC(NC=O)c1nc2ccccc2n1CCc1ccccc1 (stereo not given)	-2	6	0	0	11	2	.	.
Cc1nc2c(OCc3ccc(Cl)cc3)cccn2c1N(C)C(=O)CCC1CCCC1	.	.	0	.	.	.	.	.
